TDP1 cell noCPT – qHTS for Inhibitors of human tyrosyl-DNA phosphodiesterase 1 (TDP1): qHTS in cells in absence of CPT | DT40 Tdp1-/- hTDP1 cells, no CPT, ATP luminescence, 48 h | Potency, µM (series often up to 46.2 µM), inactives show at the top dose activity change, negative = growth inhibition, actives largely listed as inhibitors | 420,000 tested, 15% active | AID 686978, 2013; further: potency means the concentration at half of the fitted maximal effect; on the % scale 0 is the no-effect control and ±100 the full control effect; nearly all actives have a fitted effect of over 55% in size
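Seeded 400 DT40-hTDP1 cells/well (vehicle DMSO, no 20 nM CPT); pinned compounds; ≥48 hr at 37 °C; CellTiter-Glo luminescence as viability measure.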
TGFb inhibitor – qHTS for Inhibitors of TGF-b; Potency, µM (series often up to 46.1 µM), without a hit: top-dose activity, negative = inhibition, actives largely listed as inhibitors; AID 588855, 2011; HepG2 CAGA-GFP TGF-b/SMAD3 reporter, GFP fluorescence, 18 h; TGF-beta stimulated, 500 pg/mL final; 410,000 tested, 1.2% active; further: potency means the concentration at half of the fitted maximal effect; on the % scale 0 is the no-effect control and ±100 the full control effect; nearly all actives have a fitted effect of over 65% in size
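Using HEPG2 CAGA-GFP reporter cells at 1000 cells/well, we pinned test compounds, stimulated with recombinant TGF-beta (500 pg/mL final) and measured total well GFP after 18 h.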
IL1B secr inh – qHTS for Inhibitors of Inflammasome Signaling: IL-1-beta AlphaLISA Primary Screen; THP-1 LPS/ATP IL-1B secretion, AlphaLISA, 16 h; active compounds read low; activity change, % at 57.5 µM; 360,000 tested, 4.7% active; AID 743279, 2014; in the data active means activity change below about -50%; inconclusive means mostly about -30% to -49%; further: on the % scale 0 is the no-effect control and ±100 the full control effect
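Secreted IL-1B measured by AlphaLISA bead assay after 16 h compound exposure of THP-1 cells; compounds (final up to 57.5 uM) added 1 h before LPS (250 ng/mL) and ATP (1.25 mM) stimulation; lower signal means less secretion.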
TDP1 block – qHTS Assay for Inhibitors of Tyrosyl-DNA Phosphodiesterase (TDP1); Tyrosyl-DNA phosphodiesterase 1 (Homo sapiens), Q9NUW8; recombinant TDP1, AlphaScreen DNA substrate cleavage; Potency, µM (doses to about 130 µM), for inactives: at the highest dose activity change, negative = inhibition, most hits filed as inhibitors; 350,000 tested, 0.28% active; AID 485290, 2010; further: potency means the concentration at half of the fitted maximal effect; on the % scale 0 is the no-effect control and ±100 the full control effect; nearly all actives have a fitted effect of over 40% in size
Target sequence (Q9NUW8 whole entry, looked up): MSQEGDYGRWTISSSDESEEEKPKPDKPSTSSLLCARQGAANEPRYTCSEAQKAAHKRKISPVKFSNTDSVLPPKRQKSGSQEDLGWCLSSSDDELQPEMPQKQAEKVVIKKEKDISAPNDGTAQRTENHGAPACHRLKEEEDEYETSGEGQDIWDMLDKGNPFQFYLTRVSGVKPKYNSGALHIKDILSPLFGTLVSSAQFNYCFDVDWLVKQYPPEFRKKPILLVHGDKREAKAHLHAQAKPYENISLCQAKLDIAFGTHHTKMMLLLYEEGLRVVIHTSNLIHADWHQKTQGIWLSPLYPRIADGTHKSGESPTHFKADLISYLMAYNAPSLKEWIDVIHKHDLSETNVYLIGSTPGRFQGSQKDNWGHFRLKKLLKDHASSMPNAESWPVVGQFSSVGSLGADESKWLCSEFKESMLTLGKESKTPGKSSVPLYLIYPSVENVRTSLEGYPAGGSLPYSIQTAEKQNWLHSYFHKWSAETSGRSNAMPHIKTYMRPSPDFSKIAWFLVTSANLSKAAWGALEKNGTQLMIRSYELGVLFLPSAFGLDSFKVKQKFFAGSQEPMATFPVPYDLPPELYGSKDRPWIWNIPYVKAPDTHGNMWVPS
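Recombinant human Tdp1 (E. coli-expressed, 1 nM final) preincubated with compounds 15 min at room temperature, then 5'-biotin/3'-phosphotyrosine-FITC DNA substrate (15 nM final) added for 5 min. AlphaScreen beads (10 ug/ml final) added 10 min; cleavage lowers signal.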
HepG2 viability – qHTS for Inhibitors of TGF-b: Cytotox Counterscreen. HepG2 CAGA-GFP viability, ATP luminescence, 18 h. Potency, µM (top dose mostly 46.1 µM), for the others: top-dose activity change, negative = cytotoxicity, hits mostly cytotoxic. 410,000 tested, 0.76% active. AID 588856, 2011; further: potency means the concentration at half of the fitted maximal effect
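CellTiter-Glo luminescence gave cytotoxicity after 18 hours at 37 degrees C. The cells were HepG2 CAGA-GFP in 1% FBS DMEM, stimulated with 500 pg/mL TGF-beta after compound addition. %Activity was normalised to no-cell wells (complete cell-killing) and DMSO (no toxicity), and curves were fitted and classified.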
TDP1 cell CPT – qHTS for Inhibitors of human tyrosyl-DNA phosphodiesterase 1 (TDP1): qHTS in cells in presence of CPT. 420,000 tested, 12% active. chicken DT40 Tdp1-/-;hTDP1 cells + 20 nM CPT, ATP luminescence, 48 h. Potency, µM (doses to about 46.2 µM), for the others: at the top dose activity change, negative = growth inhibition, most hits filed as inhibitors; further: potency means the concentration at half of the fitted maximal effect; on the % scale 0 is the no-effect control and ±100 the full control effect; nearly all actives have a fitted effect of over 55% in size
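Chicken DT40 Tdp1-/- cells stably complemented with human TDP1 were seeded at 400 cells/well in medium containing 20 nM camptothecin, exposed to pin-transferred compounds, and grown at 37 °C for at least 48 hr. Viability was read as ATP luminescence.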
* marks the source's active call; other numbers are inactive results; u = inconclusive; x = no result given; [ ] = another dose, or the depositor's remark. Only some compounds are listed: those with a hit (about 18% of all), similar ones and a draw of the others. Unless noted, the call rests on the fitted dose curve; in most records, active means well fitted curve in the direction sought with a large enough effect; inconclusive means small, poorly fitted or top-dose-only effect, or another doubt; inactive means no such curve, though single readings can be large; an effect the other way counts as inactive or inconclusive.

SMILES	TDP1 cell noCPT	TGFb inhibitor	IL1B secr inh	TDP1 block	HepG2 viability	TDP1 cell CPT
COc1cccc(N2CCN(C(=O)C3CCCN(c4ncnc5c4nc4n5CCCCC4)C3)CC2)c1 (configuration not stated)	u	-7%	-21	7%	-4%	16µM*
COC(=O)CCCn1cc(CN2CC(N3CCCCC3)CS2(=O)=O)nn1 (configuration not stated)	-14%	x	13	x	x	-2%
Cc1ccc(NC(=O)/C=C/c2ccccc2)c(Br)c1	u	19%	x	1%[12.3 µM]	7%	u
O=C(NCc1ccc(F)cc1)c1cccc2c1C(=O)c1ccc(Cl)cc1S2(=O)=O	x	x	x	-1%	x	x
Nc1nc(=S)c2ncn([C@H]3O[C@@H](CO)[C@@H](O)[C@@H]3O)c2[nH]1	x	x	x	11%[21 µM]	x	x
O=C(Cc1nc(-c2ccc([N+](=O)[O-])cc2)cs1)Nc1ccccc1	16µM*	0%	-24	1%	-55%	22µM*
Cc1ccc(CCNC(=O)CCc2cn(Cc3ccccc3C)c3ccccc23)cc1	16µM*	u	x	3%	-54%	18µM*
CC(C(=O)NN=C(c1ccccc1)c1ccccc1)N1CCOCC1 (configuration not stated)	16µM*	-2%	3	0%	3%	u
N#Cc1c(N)nc(N)nc1Nc1ccc(Br)cc1	15µM*	-5%	5	6%	-5%	u
CCCN(CCC)C(=O)CSc1nc2sc3c(c2c(=O)n1-c1ccccc1)CCN(C(C)=O)C3	-26%	-5%	x	3%	-19%	u
CCCCn1nc(C(=O)N(C)C2CCCCC2)c2ccccc2c1=O	u	-13%	11	1%	-19%	u
O=[N+]([O-])c1c(Cl)cc(Cl)cc1Cl	x	x	x	4%	x	x
CN(c1ccc(OCC(=O)OCC(=O)Nc2ccccc2)cc1)S(=O)(=O)c1ccc(F)cc1	2%	8%	13	0%	6%	35%
N#CC(C#N)=Cc1cc2ccccc2nc1N1CCCCC1	21µM*	-18%	-104*	-3%	-8%	21µM*
O=C(Nc1ccc(Br)cn1)c1ccc2nccnc2c1	18µM*	-22%	24	x	5%	13µM*
COc1ccc(NC(=O)c2c(NCc3cccs3)sc3c2CCCCC3)c(OC)c1	15µM*	-13%	x	8%	-19%	u
CCCOc1ccc(F)cc1-c1cc(C(=O)NCc2ccco2)[nH]n1	u	-2%	-17	x	-4%	u
CCc1nc(SCC(=O)Nc2nnc(CC)s2)c2c(C)c(C)sc2n1	-4%	-1%	29	0%	3%	-8%
CC1(C)CC(=O)C(CS(=O)(=O)c2ccccc2)=C(Cl)C1	2.9µM*	-16%	-19	1%	-24%	5.2µM*
O=C(NCc1ccco1)C1CC(c2ccc(Cl)cc2)=NO1 (configuration not stated)	-22%	2%	13	5%	0%	u
C#CCOCCOCCOCCNc1nc(N2CCN(C(=O)CCCCCCCCCCNC(=O)[C@H]([C@@H](C)CC)n3cc(CCCCCN)nn3)CC2)nc(N2CCN(C(=O)CCCCCCCCCCNC(=O)[C@H]([C@@H](C)CC)n3cc(CCCCN=C(N)N)nn3)CC2)n1	x	x	x	15%	x	x
Cc1cc(C)c(S(=O)(=O)NCCc2csc3nc(-c4ccc(Cl)cc4)nn23)c(C)c1	18µM*	-33%	x	0%	-106%	u
Cc1nnc(SCC(=O)Nc2cccc(C(F)(F)F)c2)[nH]c1=O	-3%	0%	15	0%	6%	1%
COCCCNC(=O)NC(CCC(C)C)c1c(-n2cccc2)sc2c1CCN(C)C2 (configuration not stated)	u	-2%	x	10%	1%	u
CCOCCOc1cc(NCc2ccccc2)c2ncn(C(C)C)c2c1	u	u	39	x	-111%	u
SMILES	TDP1 cell noCPT	TGFb inhibitor	IL1B secr inh	TDP1 block	HepG2 viability	TDP1 cell CPT
CC1(C(=O)NCc2cccc(Cl)c2)Cc2c(-c3ccccc3)ccnc2O1 (configuration not stated)	8.2µM*	1%	20	x	-1%	16µM*
COc1cc(-c2noc(C)c2C#CCCN2C(=O)c3ccccc3C2=O)cc(OC)c1OC	u	-4%	x	x	-1%	u
Cc1c(-n2cccc2C=O)cccc1[N+](=O)[O-]	-10%	-4%	42	0%	-4%	16%
COc1ccc(-n2c(=O)c(C)nc3cnc(Nc4cccc(OC)c4)nc32)cc1	18µM*	x	x	x	x	23µM*
CCOc1ccccc1NC(=O)C1CCCN(S(=O)(=O)c2ccc3c(c2)CCCN3C(C)=O)C1 (configuration not stated)	15µM*	-17%	-11	3%	-25%	26µM*
Cc1nnc(C)c2c(C)n(Cc3ccc4c(c3)OCO4)c(C)c12	16µM*	u	-13	5%	-28%	13µM*
Cc1onc(-c2ccccc2)c1C(=O)Nc1ccc(S(=O)(=O)N2CCOCC2)cc1	23µM*	-4%	-1	-12%	-14%	u
COc1cccc(CC2(CO)CCN(C(=O)NCCc3ccccc3)CC2)c1	-9%	-1%	-12	-7%	-12%	-10%
CN1OC[C@@H]2CN(S(=O)(=O)c3ccccc3)[C@H](c3ccc(-n4ccnc4)cc3)C[C@@H]21	0%	-10%	-21	x	-6%	2%
CCN(CC)C(=O)[C@H]1CC(CC(=O)NCCCN(C)C)C(=O)N2CCc3c([nH]c4ccccc34)[C@]12C (some centres not stated)	1%	31%	-8	0%	1%	4%
O=C(Nc1cccc(C(F)(F)F)c1)c1ccc2c(c1)nnn2C1CCCC1	8.2µM*	-5%	x	0%	1%	u

Screening data deposited in PubChem by National Center for Advancing Translational Sciences (NCATS).
